For 40 compounds, activity, negative = inhibition results are on record in PubChem BioAssay (NCATS).

SMILES strings stand for the structures. Inconclusive results are not listed. Activity calls are given as the source filed them. Calls come from the whole dose curve; as a rule, active = well fitted curve in either direction with a large enough effect (not every such curve was filed as active); inconclusive = small, poorly fitted or top-dose-only effect, or another doubt; inactive = flat fitted curve, though single readings scatter.
% is set by controls: 0 for no effect and ±100 for the full control effect.

This experiment can be described thus: Stat Signaling Pathway (AID 446).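 Note: SIE-controlled beta-lactamase reporter measured as 460/530 nm FRET emission ratio.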 To be noted: ME-180 (cervical carcinoma) SIE beta-lactamase reporter, IL-6 stimulated, 5 h; at 17.2 µM (top of the series) unless noted. In short, it runs like this: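 Overnight-plated ME-180 cells bearing a STAT Inducible Element beta-lactamase reporter; 5 h co-exposure to compound and 40 pM IL-6; values normalized to 300 pM IL-6 and 125 nM JAK inhibitor controls.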
For `CC(C)C1Cc2c(sc3c2c(=O)n(Cc2ccccc2)c2nncn32)CO1` (stereo not given), the activity, negative = inhibition was -3.52% (inactive). The figure for `COC(=O)CSc1ncnc2c1sc1nc(-c3ccco3)c3c(c12)CC(C)(C)OC3` is -10.8% (inactive); for `CCCCOC(=O)CCc1nc2ccccc2[nH]1` it is 6.02% (inactive). Take `O=c1c2c3c(sc2n2cnnc2n1C1CCCCC1)CCC3`: the activity, negative = inhibition is 22.2% (inactive). The figure for `Cn1c(=O)c2c(nc(N3CCC(C(N)=O)CC3)n2CCSc2nc3ccccc3s2)n(C)c1=O` is 1.48% (inactive). Regarding `COc1ccc(CSc2nnc(C)n2N)cc1Br`, the activity, negative = inhibition is 8.37% (inactive). On to `COc1ccccc1N1CCN(C(=O)c2c(C)cc(=O)oc2C)CC1`, for which the activity, negative = inhibition is 6.24% (inactive).

Turning to `O=C(CC(c1ccc(F)cc1)c1ccco1)N1CCCC1` (stereo not given), the activity, negative = inhibition was -1.51% (inactive). In the case of `C/C(=N\O)C1(C)N(O)C(C)(C)C(c2ccco2)=[N+]1[O-]` (stereo not given) it was 1.33% (inactive). The figure for `CC(NC(=O)NCCCC(=O)O)(C(F)(F)F)C(F)(F)F` is 1.17% (inactive); for `CCOC(=O)CC(=O)CSc1nc(N)c(C#N)c(-c2ccc(F)cc2)c1C#N` it is -17.8% (inactive); for `CCOc1ccc(C2/C(=C(/O)c3ccc(OC)cc3)C(=O)C(=O)N2c2cc(C)on2)cc1OC` (stereo not given) it is -9.83% (inactive). The figure for `CC(C)NCc1c(O)c(Br)cc2oc3c(c12)CCCC3` is 5.85% (inactive); for `COc1cccc(COc2nc3c(c(=O)n(C)c(=O)n3C)n2C)c1` it is -3.58% (inactive); for `O=C(Nc1ccc2c(c1)OCCO2)c1ccc(Br)o1` it is 6.03% (inactive). For the compound `Nc1nc2n(n1)C(c1cccs1)CC(c1ccc(Br)cc1)N2` (stereo not given), the activity, negative = inhibition is 4.42% (inactive).

As to `COc1ccc(/C(O)=C2\C(=O)C(=O)N(CCN(C)C)C2c2cccc(OC)c2OC)cc1` (stereo not given), the activity, negative = inhibition was 11.6% (inactive). The figure for `Cc1cc(C)c2nc(SCCC#N)nc(C)c2c1` is 6.57% (inactive); for `c1cncc(-c2nnc3sc(-c4ccco4)nn23)c1` it is -6.03% (inactive). As for `CCCCNC(=O)N1CCOCCOCCN(C(=O)NCCCC)CCOCC1`, the activity, negative = inhibition was 5.68% (inactive). In the case of `CC(=O)NC1(C(F)(F)F)C(=O)Nc2c1c(=O)n(C)c(=O)n2C` (stereo not given) it was 0.854% (inactive); in that of `Nc1ccc2[nH]ncc2c1`, -0.564% (inactive).

For `CCOC(=O)c1c(C)n(C)c2ccc(OC)c(NC(=O)CCN3CCSCC3)c12`, the activity, negative = inhibition was 7.06% (inactive). In the case of `O/N=C1\CCc2cc(Cl)ccc21` it was 6.47% (inactive); in that of `COCC(C)Nc1ncnc2c1cnn2-c1ccc(Cl)cc1` (stereo not given), -3.72% (inactive); in that of `CCOC(=O)CSc1nc(N(C)C)nc(N(C)C#N)n1`, -0.469% (inactive). In the case of `COc1ccc(OC)c(C2=Nn3c(nnc3C3CCCCC3)SC2)c1` it was -1.6% (inactive). With `CCN(CC)C(=O)CN(C#N)c1nc(NC(C)C)nc(NC(C)C)n1`, the activity, negative = inhibition is 8.05% (inactive). Take `CCc1[nH]c(=O)c(C#N)c2c1CSC(C)(C)C2`: the activity, negative = inhibition is 9.69% (inactive). In the case of `Cc1cc(/C(O)=C2\C(=O)C(=O)N(CCN(C)C)C2c2ccncc2)ccc1OCc1ccccc1` (stereo not given), the activity, negative = inhibition was 4.75% (inactive). The figure for `COc1ccc(OC)c(C2C(C#N)=C(N)Oc3cc(C)n(Cc4ccccn4)c(=O)c32)c1` (stereo not given) is -2.84% (inactive); for `Cc1nnc(N2CCOCC2)c2ccccc12` it is 5.08% (inactive).

For `CCC1=Nc2ccccc2NC2=C1C(=O)CCC2`, the activity, negative = inhibition was -3.13% (inactive). In the case of `O=C(O)C1CCCCN1S(=O)(=O)c1cccc2nsnc12` (stereo not given), the activity, negative = inhibition was 5.88% (inactive). The figure for `COc1cccc(-c2nn3c(-c4ccco4)nnc3s2)c1` is 6.95% (inactive). For `COc1ccc(Cl)cc1N=Cc1c(O)cc(C)oc1=O`, the activity, negative = inhibition was 5.26% (inactive). The figure for `Cc1ccc(N(Cc2cc3ccccc3[nH]c2=O)C(=O)c2ccco2)c(C)c1` is -13% (inactive).

In the case of `CCCCNC(=O)c1cc2n(n1)C(C(F)(F)F)CC(c1ccccc1)N2` (stereo not given), the activity, negative = inhibition was -0.224% (inactive). The figure for `COC(=O)c1cc(Br)c(=O)n(-c2nccs2)c1` is 2.73% (inactive). For `CCc1cccc(C)c1N(C(=O)Cn1c(=O)[nH]c2ccccc21)C(C)COC` (stereo not given), the activity, negative = inhibition was -1.06% (inactive).
